According to PubChem BioAssay (NCI):
This is part of a sample that, as a whole, favours compounds with a hit. Of some 83,000 tested, about 20% had one in any assay.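 In brief: 96-well plates, 48 h treatment, single concentration, percent growth endpoint.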 A number with no mark means an inactive call. The source made the active and inactive calls. The calls were made as follows: active = growth percent below 10; inactive = the rest.

Legend:
Assay in all cases: NCI-60 one-dose screen, 48 h (100 = growth as untreated, 0 = no growth, -100 = all killed)
Conditions in all cases: 10 µM unless noted
HCT-15 colon = tested on: HCT-15 colon
HT29 colon = tested on: HT29 colon
SNB-75 CNS = tested on: SNB-75 CNS
SNB-19 CNS = tested on: SNB-19 CNS
U251 CNS = tested on: U251 CNS
PC-3 prostate = tested on: PC-3 prostate
SK-MEL-5 melanoma = tested on: SK-MEL-5 melanoma
UACC-62 melanoma = tested on: UACC-62 melanoma
LOX IMVI melanoma = tested on: LOX IMVI melanoma
SK-MEL-28 melanoma = tested on: SK-MEL-28 melanoma
SK-MEL-2 melanoma = tested on: SK-MEL-2 melanoma
EKVX NSCLC = tested on: EKVX NSCLC
SN12C renal = tested on: SN12C renal
UO-31 renal = tested on: UO-31 renal
TK-10 renal = tested on: TK-10 renal
ACHN renal = tested on: ACHN renal
CAKI-1 renal = tested on: CAKI-1 renal
A498 renal = tested on: A498 renal
CCRF-CEM leukemia = tested on: CCRF-CEM leukemia
MOLT-4 leukemia = tested on: MOLT-4 leukemia

SMILES	growth (HCT-15 colon)	growth (HT29 colon)	growth (SNB-75 CNS)	growth (SNB-19 CNS)	growth (U251 CNS)	growth (PC-3 prostate)	growth (SK-MEL-5 melanoma)	growth (UACC-62 melanoma)	growth (LOX IMVI melanoma)	growth (SK-MEL-28 melanoma)	growth (SK-MEL-2 melanoma)	growth (EKVX NSCLC)	growth (SN12C renal)	growth (UO-31 renal)	growth (TK-10 renal)	growth (ACHN renal)	growth (CAKI-1 renal)	growth (A498 renal)	growth (CCRF-CEM leukemia)	growth (MOLT-4 leukemia)
CCOC(=O)c1cn2ncnc(Oc3ccc(NC(=O)NCCN(CC)CC)c(Cl)c3)c2c1C	3.71% (active)	5.37% (active)	89.1%	83.2%	65.2%	66.1%	46.6%	-8.89% (active)	-32.7% (active)	-77.4% (active)	112%	77.2%	68.3%	57%	110%	88.2%	68.8%	90.3%	35.5%	49.2%
O=C(N/N=C/[C@H](O)[C@@H](O)[C@@H](O)[C@H](O)CO)c1ccc(NC(=O)c2cccnc2)cc1	105%	111%	92.6%	97.4%	102%	102%	104%	95.5%	104%	111%	109%	107%	99.4%	92.5%	106%	103%	101%	107%	103%	114%
C[C@H](C(=O)Nc1ccc(S(N)(=O)=O)cc1)S(=O)(=O)c1ccccc1	98.1%	107%	96.9%	95.5%	97.5%	101%	99.2%	102%	98%	115%	102%	98.3%	101%	85.8%	95.4%	98.9%	95.2%	106%	105%	105%
COc1ccc(C2C(N)=NNC2c2cccc(O)c2)cc1 (stereo not given)	102%	104%	84.7%	81.3%	93.6%	95.6%	101%	91.2%	97.7%	108%	87.6%	95.5%	96.4%	83.7%	122%	106%	88.7%	126%	105%	96.7%
Cc1[nH]c(C(=O)Nc2ccc(C(=O)NCCN)cc2OC(C)C)c(Cl)c1Cl	34.3%	2.87% (active)	78.4%	52%	-21.4% (active)	45%	71.2%	84%	-95.1% (active)	70.9%	98.6%	87.6%	48.1%	57.1%	-21.6% (active)	40.7%	14.2%	67.4%	-10.5% (active)	-27.7% (active)
COc1ccc(C(=O)/C=C/c2sc(Cl)nc2Cl)cc1	13.1%	31.9%	50.9%	68.9%	16.5%	52.3%	-39.1% (active)	58.8%	-49.9% (active)	53.2%	39.8%	65.2%	18%	51.9%	104%	-44.5% (active)	27.4%	93.2%	12.3%	11.6%
COc1ccc(N)c(N)c1	101%	104%	85.7%	96.7%	107%	99.4%	105%	93.6%	99.3%	111%	121%	105%	100%	75.3%	113%	97.3%	94.4%	95.1%	83.1%	96.2%
O=c1n(Cc2ccc3ccccc3c2)ccn1Cc1ccc2ccccc2c1	91.4%	77.1%	53.2%	87.2%	92.5%	94.4%	95.5%	89.8%	91.2%	94.3%	83%	96.6%	91.2%	86.5%	82.7%	74.3%	90%	105%	117%	91.8%
Cc1cc2[nH]c(=O)c3c4ncccc4cn3c2cc1C	5.25% (active)	-23.7% (active)	99.4%	50.2%	24.1%	57.1%	70%	-8.94% (active)	-83.3% (active)	95.1%	93.8%	60.9%	39.3%	37.1%	18.1%	32.2%	-24.7% (active)	105%	21.7%	19.4%
COc1c(B(O)O)cc(F)cc1-c1nc2ccc3[nH]ncc3c2c2c1CCCC2	3.63% (active)	13%	-94.5% (active)	11.3%	11.8%	13.3%	17.1%	20.6%	2.28% (active)	21.3%	18.7%	10.2%	11.6%	5.35% (active)	21.5%	9.67% (active)	-5.6% (active)	-67.9% (active)	10.9%	9.89% (active)
CNCCCC12CCC(c3ccccc31)c1ccccc12	95.4%	60.4%	60.2%	91.5%	81.1%	71.9%	75.3%	90.9%	79.6%	87.4%	100%	87.9%	73.4%	58%	80.2%	80.6%	83.4%	93.7%	84.7%	89.6%
O=C(Cc1ccc(F)c(Cl)c1)Nc1cc(C2(C(F)(F)F)CC2)nn1Cc1ccccc1	93.9%	18%	-21.6% (active)	9.43% (active)	24.3%	86.8%	83.6%	65.9%	86.3%	98%	18.9%	68.1%	49.3%	42.4%	81%	35.9%	10.1%	-2.62% (active)	15%	93%
O=CN(SSN(C=O)C1CCCCC1)C1CCCCC1	109%	108%	109%	99.9%	109%	103%	119%	85.5%	96.8%	116%	111%	95.3%	99.7%	60.6%	106%	105%	101%	116%	111%	65.2%
CCCCCCN(CCCCCC)c1ccc(/C=C2/SC(=O)NC2=O)c(C)c1	75.7%	79.6%	78.8%	96%	75.5%	69.8%	82.1%	73.1%	86.5%	93.8%	83%	79.1%	80.7%	64.1%	108%	93.4%	84.1%	82.9%	73%	75.1%
CN1CCN(Cc2ccc(NC(=O)c3cncc(C#Cc4cnccc4C#N)c3)cc2C(F)(F)F)CC1	55%	27.5%	122%	102%	77.3%	91.7%	54%	41.5%	12.4%	30.1%	52%	66.4%	60.5%	43.5%	108%	66.8%	54.8%	84.9%	59%	66.1%
